# Tests used:
# Settings in all cases: Compound Concentration (nM):1000
# CDKL3 = tested on: CDKL3
# CDKL5 = tested on: CDKL5
# CHEK1 = tested on: CHEK1
# CHEK2 = tested on: CHEK2
# CIT = tested on: CIT
# CLK1 = tested on: CLK1
# CLK2 = tested on: CLK2
# CLK3 = tested on: CLK3
# CLK4 = tested on: CLK4
# CSF1R-autoinhibited = tested on: CSF1R-autoinhibited
# CSF1R = tested on: CSF1R
# CSK = tested on: CSK
# CSNK1A1L = tested on: CSNK1A1L
# CSNK1A1 = tested on: CSNK1A1
# CSNK1D = tested on: CSNK1D
# CSNK1E = tested on: CSNK1E
# CSNK1G1 = tested on: CSNK1G1
# CSNK1G2 = tested on: CSNK1G2
# CSNK1G3 = tested on: CSNK1G3
# CSNK2A1 = tested on: CSNK2A1
# 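Further: KINOMEscan scanMAX binding as percent activity remaining versus control; lower means stronger binding.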
SMILES,Percent Control (CDKL3) [%],Percent Control (CDKL5) [%],Percent Control (CHEK1) [%],Percent Control (CHEK2) [%],Percent Control (CIT) [%],Percent Control (CLK1) [%],Percent Control (CLK2) [%],Percent Control (CLK3) [%],Percent Control (CLK4) [%],Percent Control (CSF1R-autoinhibited) [%],Percent Control (CSF1R) [%],Percent Control (CSK) [%],Percent Control (CSNK1A1L) [%],Percent Control (CSNK1A1) [%],Percent Control (CSNK1D) [%],Percent Control (CSNK1E) [%],Percent Control (CSNK1G1) [%],Percent Control (CSNK1G2) [%],Percent Control (CSNK1G3) [%],Percent Control (CSNK2A1) [%]
CCS(=O)(=O)c1ccc(OC)c(Nc2ncc(-c3cccc(OC)c3)o2)c1 [GW580509X],100,59,100,100,100,6.9,3.9,71,15,43,72,90,100,100,100,85,99,100,97,21
C[C@@H](Oc1cc(-n2cnc3ccc(OC4CCN(C)CC4)cc32)sc1C(N)=O)c1ccccc1Cl [GSK579289A],100,100,90,100,78,62,88,87,95,73,65,76,89,77,80,100,83,80,100,55
COc1cccc(-n2ncc3c(N/N=C/c4ccncc4)ncnc32)c1 [GW784752X],46,5.1,100,87,86,42,61,100,45,96,100,78,91,94,92,100,100,100,100,20
COc1ccc2cc(-c3c(-c4ccncc4)nc(-c4ccc(S(C)(=O)=O)cc4C)n3C)ccc2c1 [SB-633825],86,82,88,100,100,96,87,97,62,66,93,98,55,85,86,69,90,81,100,82
Cl.O=C(Nc1ccc(Oc2ccc3[nH]c(NC(=O)c4ccccc4)nc3c2)cc1)Nc1cc(C(F)(F)F)ccc1F [GW709042A],96,100,96,100,0,44,100,100,79,79,6.1,96,97,100,87,83,100,100,100,92
C/C(Nc1ccc(S(N)(=O)=O)cc1)=C1/C(=O)Nc2ccccc21 [GW335962X],94,100,93,51,86,98,78,98,100,40,100,86,97,67,87,100,88,85,99,57
Cl.O=C(Nc1ccc(Oc2ccc3[nH]c(NC(=O)c4ccco4)nc3c2)cc1)Nc1cc(C(F)(F)F)ccc1F [GW683134A],100,100,88,97,0.4,47,89,100,44,79,1.5,85,90,100,98,93,100,100,100,88
Cc1cc(O)cc(C)c1/C=C/c1cncc(C(N)=O)c1 [GW435821X],100,100,100,99,98,89,100,100,74,87,34,80,100,100,100,86,100,100,100,90
COc1cc(C)c(N(C)C(=O)CN(C)C)cc1Nc1nc(Nc2cccc(F)c2C(N)=O)c2cc[nH]c2n1 [GSK2219385],100,44,92,69,100,54,58,91,67,100,100,95,67,47,23,23,54,11,28,78
CC(C)COC(=O)c1ccc2c(c1)/C(=C/Nc1ccc(S(N)(=O)=O)cc1)C(=O)N2 [GW416981X],64,5.1,100,42,86,18,2.3,98,41,95,100,100,50,99,100,100,96,94,100,9
Cl.c1ccc(Cc2nc3ccc(Nc4ncnc5ccccc45)cc3[nH]2)cc1 [GR269666A],100,59,100,94,100,91,93,100,100,100,100,22,100,100,100,93,100,100,100,82
COc1cc(/C=N/Nc2ncnc3[nH]ncc23)ccc1O [GW578748X],97,100,7,51,83,19,29,85,50,56,93,67,94,61,57,60,67,42,79,8.7
NS(=O)(=O)c1ccc(N/N=C2\C(=O)Nc3ccc(C(=O)NCCc4c[nH]cn4)cc32)cc1 [GW300660X],100,36,100,64,100,72,5.5,100,76,90,100,100,100,89,100,100,100,100,100,27
COc1ccc2c(-c3ccnc(Nc4cccc(OC(F)(F)F)c4)n3)cnn2n1 [GW810372X],0,14,100,100,97,1.3,2.8,32,2.4,86,100,100,100,92,100,100,98,100,100,67
NS(=O)(=O)c1ccc(N/N=C2\C(=O)Nc3ccc(Cl)cc32)cc1 [GW280670X],100,100,100,100,100,100,100,100,96,60,100,100,100,100,100,93,100,100,100,81
CCn1c(-c2nonc2N)nc2c(C#CC(C)(C)O)nc(OCCNC)cc21.Cl [GSK949675],100,100,100,86,44,100,87,100,90,100,100,100,100,94,100,100,100,92,100,100
Nc1ncnc2occ(-c3ccc(NC(=O)Nc4cc(C(F)(F)F)ccc4F)cc3)c12 [GW770249X],13,100,100,96,44,41,100,100,57,25,0.2,74,92,100,82,76,98,92,99,100
CC1=C(C(=O)Nc2ccc3[nH]ncc3c2)C(c2ccc(Cl)c(Cl)c2)CC(=O)N1 (stereo not drawn) [GSK299115A],95,97,95,100,100,75,67,78,52,74,97,91,66,84,100,100,100,88,96,91

# Reference: article PMC7826789 (International Journal of Molecular Sciences, 2021)
